Test results: article PMC6925144, “A prospective compound screening contest identified broader inhibitors for Sirtuin 1” (Scientific Reports, 2019)
Whole data set: some 3,200 compounds, median “TSA(with NAD+) / Primary screening (TSA) / delta Tm (K)” near -0.04, cut for the highest 2% near 0.37. This excerpt belongs to a sample that is enriched for the highest values.

Target: NAD-dependent deacetylase Sirtuin 1 (human, UniProt Q96EB6)
Assay: primary screen, delta tm
Set-up: single well (n = 1, as 'the same TSA')
Conditions: 10 µM

Chain of NAD-dependent deacetylase Sirtuin 1 (Q96EB6 2-747 limits assumed): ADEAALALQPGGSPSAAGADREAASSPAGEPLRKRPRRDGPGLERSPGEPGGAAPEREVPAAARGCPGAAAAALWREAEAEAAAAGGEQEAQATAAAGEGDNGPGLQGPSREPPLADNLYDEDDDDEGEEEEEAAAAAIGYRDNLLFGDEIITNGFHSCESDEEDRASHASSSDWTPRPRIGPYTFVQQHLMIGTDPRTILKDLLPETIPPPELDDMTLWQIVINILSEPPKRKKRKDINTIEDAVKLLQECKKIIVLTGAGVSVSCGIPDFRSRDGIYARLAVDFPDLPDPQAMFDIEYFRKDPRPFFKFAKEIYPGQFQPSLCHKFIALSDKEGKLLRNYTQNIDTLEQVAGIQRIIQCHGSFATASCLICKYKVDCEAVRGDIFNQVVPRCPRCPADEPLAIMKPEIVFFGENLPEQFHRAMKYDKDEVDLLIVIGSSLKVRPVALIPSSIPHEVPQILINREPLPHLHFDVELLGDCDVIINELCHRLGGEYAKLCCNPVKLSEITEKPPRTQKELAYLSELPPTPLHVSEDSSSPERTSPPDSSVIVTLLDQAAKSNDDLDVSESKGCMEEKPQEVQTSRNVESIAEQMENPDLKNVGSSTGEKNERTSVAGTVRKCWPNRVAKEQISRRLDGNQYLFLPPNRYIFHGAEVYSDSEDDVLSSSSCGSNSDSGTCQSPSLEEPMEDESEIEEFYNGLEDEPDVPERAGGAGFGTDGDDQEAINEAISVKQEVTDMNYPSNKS

SMILES | TSA(with NAD+) / Primary screening (TSA) / delta Tm (K)
O=C(CC12CC3CC(CC(C3)C1)C2)NCC(=O)Nc1ccc(Sc2nc3ccccc3[nH]2)cc1 | 0.23
COc1ccc(N(C)S(=O)(=O)c2cccc(C(=O)Nc3cccc(Br)c3)c2)cc1 | 0.32
O=C1/C(=C/c2ccccc2)Oc2cc(O)ccc21 | -0.06
N#Cc1c2c(c(Cl)n3c1nc1ccccc13)CCCC2 | 0.03
O=c1c2ccccc2ncn1CC(O)c1ccccc1Cl (stereo not shown) | 0.38
CC(=O)c1ccc(NC(=O)C(C)OC(=O)c2cccc(S(=O)(=O)NC(C)C34CC5CC(CC(C5)C3)C4)c2)cc1 (stereo not shown) | 0.19
COc1cc(-c2nc(-c3ccccc3)c(-c3ccccc3)[nH]2)ccc1OS(=O)(=O)c1ccc(C)cc1 | 0.05
COc1ccc(CN2C(=O)/C(=C/NNC(=O)CC34CC5CC(CC(C5)C3)C4)c3ccccc3C2=O)cc1 | 0.06
COc1ccc(N(C)S(=O)(=O)c2cccc(C(=O)Nc3ccc(Cl)cc3)c2)cc1 | 0.86
O=C1NC(=S)NC(=O)C1=Cc1ccc(-c2ccc(SC(F)F)cc2)o1 | -0.43
COc1ccccc1NS(=O)(=O)c1cccc(NC(=O)c2oc3ccccc3c2CSC)c1 | -0.08
O=C(Nc1cccc(S(=O)(=O)N2CCOCC2)c1)c1ccccc1Cc1ccccc1 | -0.09
O=C(Nc1ccccc1Cc1ccccc1)c1ccc(CN2C(=O)CNC2=O)cc1 | 0.05
O=C1/C(=C/c2ccccc2OC(F)F)Oc2cc(O)ccc21 | 0.15
CCc1c(C)c(C#N)c2nc3ccccc3n2c1S | 0.46
COC(=O)c1ccc(C2NC(=O)NC3=C2C(=O)N(CC(C)O)C3)cc1 (stereo not shown) | -0.05
Cc1ccc(-c2nnc(SCC(=O)NC(=O)NC(C)C)n2N)cc1 | -0.04
COc1ccc(NC(=O)CC23CC4CC(C2)CC(CC(=O)Nc2ccc(OC)cc2)(C4)C3)cc1 | -0.11
COc1cc(OC)c(OC)cc1C=C1C(=O)NC(=S)NC1=O | -0.16
O=C(COC(=O)c1cccc(NS(=O)(=O)/C=C/c2ccccc2)c1)NC12CC3CC(CC(C3)C1)C2 | -0.01
Cc1ccc(OCCN)cc1 | 0.15
Cc1sc2nc(CSc3ccccc3)nc(N3CCC(C(N)=O)CC3)c2c1C | 0.49
NC(=O)c1ccc(NC(=O)COC(=O)c2cc3c(s2)CCCCC3)cc1 | -0.13
CC(N)c1nnn[nH]1 (stereo not shown) | -0.05
CCN(CC(=O)Nc1ccc(OC)cc1)CC(=O)Nc1ccc(C(N)=O)cc1 | -0.04
Cc1sc2ncnc(N3CCC(C(N)=O)CC3)c2c1C | 0.06

SMILES | TSA(with NAD+) / Primary screening (TSA) / delta Tm (K)
O=C(O)c1ccc2[nH]c(C(F)(F)F)nc2c1 | -0.14
NC(=O)C1CCN(c2nc(CSc3ccccc3)nc3sc4c(c23)CCCC4)CC1 | 2.22
CC1CCc2[nH]c3ccc(C(=O)Nc4cccc(S(=O)(=O)N(C)c5ccccc5)c4)cc3c2C1 (stereo not shown) | 0.39
Cc1ccc(C(=O)Nc2ccc(N3CCN(Cc4ccccc4)CC3)cc2)cc1NC(=O)c1ccco1 | 0.12
CC1CCCN(CCCNC(=O)CCc2cc3ccccc3[nH]c2=O)C1 (stereo not shown) | 0.11
COC(C)CN (stereo not shown) | -0.12
CN(c1ccccc1)S(=O)(=O)c1ccc(C(=O)NNC(=O)C23CC4CC(CC(C4)C2)C3)cc1 | 0.08
CCSC1CCC(NC(=O)Cc2cnc3ccccc3c2)C1 (stereo not shown) | -0.11
O=C(COc1ccccc1C(=O)Nc1ccc(S(=O)(=O)Nc2nccs2)cc1)Nc1cccc(C(F)(F)F)c1 | 0.82
NC(=O)c1cc(C2CCCN(c3nccc(-n4cccn4)n3)C2)n[nH]1 (stereo not shown) | 0.05
COC(=O)C[C@H](N)C(=O)O | 0.02
Cc1cc(F)ccc1N1CCCC(Nc2ccc3nnnn3n2)C1 (stereo not shown) | 0.68
O=C(Nc1cnc2ccccc2c1)C(=O)N1CCC(Oc2ccccc2)CC1 | 0.06
CN(c1cccc(Cl)c1)S(=O)(=O)c1cccc(C(=O)Nc2cccc(C#N)c2)c1 | 0.45
CCNC(=O)NCc1ccc(NC(=O)Cc2cn(CC)c3ccccc23)cc1 | 0.09
CNS(=O)(=O)c1ccc(CCC(=O)Nc2ccccc2Cc2ccccc2)cc1 | 0.07
CC(=O)Nc1ccc(NCc2nnc3n(C)c(=O)c4ccccc4n23)cc1 | -0.12
Cc1nc(N2CCC(NC(N)=O)CC2)c2c3c(sc2n1)CCCC3 | -0.03
COc1ccc(C(=O)NCCc2ccc(-c3csc(C)n3)s2)cc1 | -0.09
CCNC(=O)c1cccc(NC(=O)C2CCN(S(=O)(=O)c3cc(C(C)(C)C)ccc3C)CC2)c1 | 0.16
CN(C)Cc1ccc(C(=O)Nc2cccc(C(=O)NC3CC3)c2)cc1 | 0.01
NC(=O)c1oc2ccccc2c1NC(=O)Cc1ccc(Cl)c(Cl)c1 | 0.12
COC(=O)c1ccc2[nH]c3c(c2c1)CN(S(C)(=O)=O)CC3 | 0.16
Cc1cc(N(C)C)n2nc(C(F)(F)F)c(-c3ccccc3)c2n1 | -0.05
COc1cc(C(C)=O)ccc1COc1ccc(C(=O)OC(C)C(=O)NC23CC4CC(CC(C4)C2)C3)cc1OC (stereo not shown) | 0.09
c1ccc(-c2[nH]c3c(ccc4ccccc43)c2-c2ccccc2)cc1 | 0.29

SMILES | TSA(with NAD+) / Primary screening (TSA) / delta Tm (K)
O=C(CCc1nc2ccccc2o1)N1CCN(C(c2ccc(F)cc2)c2ccc(F)cc2)CC1 | -0.01
CN(c1ccccc1)S(=O)(=O)c1cccc(C(=O)Nc2ccccc2)c1 | -0.01
O=C1/C(=C/NNC(=O)C23CC4CC(CC(C4)C2)C3)c2ccccc2C(=O)N1Cc1ccccc1 | 0.56
O=C(Nc1cccc(S(=O)(=O)N2CCOCC2)c1)c1cc(-c2ccccc2)nn1-c1ccccc1 | -0.04
O=C(NO)c1cccc(C(F)(F)F)c1 | -0.19
COc1ccc(C(=O)OC(C)C(=O)Nc2ccc(C(N)=O)cc2)c(OC)c1 (stereo not shown) | -0.01
COC(=O)c1cc(-c2csc(NC(=O)c3cccc(NC(=O)c4cnoc4C)c3)n2)c[nH]1 | 0.67
O=C(CN1CCc2ccccc21)Nc1cnc2ccccc2c1 | -0.13
O=C1CCCCC(C(=O)Nc2ccc(-c3nc4ccccc4[nH]3)cc2)N1 (stereo not shown) | 0.16
O=C(CCC(=O)c1ccccc1)Nc1ccccc1Cc1ccccc1 | -0.11
NC(=O)COC(=O)c1ccc(OCC(=O)Nc2cccc(C(F)(F)F)c2)cc1 | 0.23
CNC(=O)CCNc1ccc2nnc(C(F)(F)F)n2n1 | 0.08
Cc1ccc(N(C)S(=O)(=O)c2cccc(C(=O)Nc3cccc(C#N)c3)c2)cc1 | 0.28
O=C(CCc1ccccc1)NC1CCN(c2ccc([N+](=O)[O-])c3cccnc23)CC1 | -0.21
NC(=O)CC1CCN(C(=O)CCc2c[nH]c3ccccc23)CC1 | -0.03
CC(CNCCS(=O)(=O)C(C)(C)C)c1ccccc1 (stereo not shown) | -0.03
CCCN1CCN(CCCOc2ccccc2)CC1 | -0.12
NC(=O)C1CCN(c2nc(-c3cccs3)nc3sc4c(c23)CCCC4)CC1 | 2.33
COc1ccc2nc(C)c(C(=O)NC34CC5CC(CC(C5)C3)C4)cc2c1 | -0.28
Cc1nc(N2CCC(C(N)=O)CC2)c2c3c(sc2n1)CCCC3 | 0.57
Cc1ncc(CN2CCC(Nc3ccc4nnnn4n3)C(C)C2)s1 (stereo not shown) | 0.09
CCCNc1nnc(S)s1 | -0.33
CC1(C)CC(=O)C(=CNNC(=O)CC23CC4CC(CC(C4)C2)C3)C(=O)C1 | -0.06
O=C(Cc1c[nH]c2ccccc12)N1CCc2[nH]c3ccccc3c2C1 | 0.37
